Screening data: PubChem BioAssay, several laboratories
MBD2 DNA inh – blocks human MBD2 binding to methylated DNA | Q9UBB5 | TR-FRET, MBD2 binding to methylated oligonucleotide | inhibition, % at 4.4 µM | 370,000 compounds, 0.31% hits | AID 686964; in the data active = inhibition above about 13%
Target sequence (Q9UBB5 whole entry, looked up): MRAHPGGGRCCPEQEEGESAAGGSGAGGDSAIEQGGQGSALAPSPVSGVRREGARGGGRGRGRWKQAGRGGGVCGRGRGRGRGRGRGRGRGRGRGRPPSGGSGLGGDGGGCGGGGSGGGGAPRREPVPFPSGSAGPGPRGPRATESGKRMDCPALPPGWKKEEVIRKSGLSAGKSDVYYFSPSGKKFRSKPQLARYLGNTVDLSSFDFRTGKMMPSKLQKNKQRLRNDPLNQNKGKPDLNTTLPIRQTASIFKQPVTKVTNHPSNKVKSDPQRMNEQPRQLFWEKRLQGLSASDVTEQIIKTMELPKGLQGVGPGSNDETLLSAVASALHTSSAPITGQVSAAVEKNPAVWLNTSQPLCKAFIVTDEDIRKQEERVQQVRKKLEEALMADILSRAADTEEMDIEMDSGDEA
Neddyl block – inhibitors of human cullin neddylation; TR-FRET cullin neddylation, biochemical; 360,000 compounds, 0.58% hits; calls only at 25 µM; P61081+Q13564; in the data active = inhibition above about 36%
UBC13 inh – inhibitors of human UBC13 polyubiquitin chain formation | P61088 | TR-FRET | inhibition, % at 20 µM | 330,000 compounds, 0.47% hits | AID 485273; in the data active = inhibition above about 45%, passing the limit was not always enough
Target sequence (P61088 whole entry, looked up): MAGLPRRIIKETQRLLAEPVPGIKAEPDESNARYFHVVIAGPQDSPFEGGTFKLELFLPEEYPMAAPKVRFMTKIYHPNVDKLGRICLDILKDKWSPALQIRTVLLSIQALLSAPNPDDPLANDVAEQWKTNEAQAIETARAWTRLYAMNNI
UHRF1 MBD2 ctr – blocks human UHRF1 binding to methylated DNA | AID 687016 | inhibition, % at 4.4 µM | Q96T88 | UHRF1 binding to methylated oligo, TR-FRET | 370,000 compounds, 0.75% hits; in the data active = inhibition above about 21%;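 note: UHRF1 SRA domain binding a hemimethylated CpG hairpin DNA probe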
Numbers stand for hits; - = inactive; ? = inconclusive; . = no result given; + = active, no number; ! = not active in a repeat. Hits are enriched below; roughly 1.8% of the tested compounds scored in any of these assays.

SMILES	MBD2 DNA inh	Neddyl block	UBC13 inh	UHRF1 MBD2 ctr
CNC(=S)N(CCO)Cc1cc2cc3c(cc2[nH]c1=O)OCCO3	-	-	-	-
CCN(CC)CCCNC(=O)c1cn(C)c2ccc(S(=O)(=O)N(C)C)cc2c1=O	-	-	-	27.0
CCCS(=O)(=O)N1CCN(Cc2ccco2)CC1	-	-	-	24.9
COc1ccc(OCCOC(=O)Nc2ccccc2)cc1	-	-	-	-
Cc1ccccc1-c1cc2nc(-c3ccc([N+](=O)[O-])cc3)cc(=O)n2[nH]1	-	-	-	-
COc1ccc(OC)c(NC(=O)C2(C)CCN2C(=O)CC2CC2)c1 (centres undefined)	-	-	.	28
CC1CC(O)(CC(O)(c2ccccc2)c2ccccc2)C(C)CN1C (centres undefined)	-	-	-	-
COC(=O)c1sccc1NC(=O)Nc1ccccc1C	-	-	-	-
Cc1ccc(Cc2c(-c3ccco3)nc3c(C)cc(Br)cn23)cc1	-	-	.	20.9
O=C(N[C@H]1CC[C@H](CCNS(=O)(=O)c2ccc(Cl)cc2)O[C@@H]1CO)c1cccc(F)c1	-	-	.	23.0
CCc1cccc(OCCCn2ccnc2)c1	-	-	-	-
CSc1cccc(NC(=S)NC(=O)CCc2ccccc2)c1	-	-	-	-
O=C(O)c1cc(N/N=C/c2ccc(N3CCOCC3)s2)ccc1Cl	43	-	-	93
C[C@H]1CN([C@@H](C)CO)C(=O)CCCn2cc(nn2)CO[C@@H]1CN(C)S(=O)(=O)c1ccccc1F	-	.	.	-
O=C(O)C1Nc2c(O)cccc2C2C=CCC12 (centres undefined)	37.1	-	?	73.7
O=C(c1cc(COc2cccc3cccnc23)on1)N1CCC[C@H]1CO	-	-	.	-
Cc1cc(=O)[nH]c(SCC(=O)NNC(=O)Cc2ccccc2)n1	-	-	-	-
CCOc1ccc(NC(=O)C(=O)NCCCn2ccnc2)cc1	-	-	-	-
CC(NC(=O)C(=S)N1CCN(C)CC1)c1ccccc1 (centres undefined)	-	-	-	20.8
O=C(O)c1cccc2c1C(=O)c1cc([N+](=O)[O-])cc([N+](=O)[O-])c1-2	-	-	.	-
CN(C)Cc1cc(O)c(CN(C)C)cc1O	-	+	-	-
COc1ccc(CNC(=O)N[C@@H](CC(C)C)C(=O)O)cc1OC	-	-	-	25.7
CC(=O)c1ccc(OCc2cn(CC(=O)c3ccc(O)cc3)nn2)c(C)c1	-	-	.	23
CN1CCN(C(=S)C(=O)NCc2ccccc2)CC1	-	-	-	-
O=C(N/N=C\C=C\c1ccc2c(c1)OCO2)c1cccnc1	-	-	-	32.7
SMILES	MBD2 DNA inh	Neddyl block	UBC13 inh	UHRF1 MBD2 ctr
O=C(Cn1cc(COc2ccc(Br)cc2[N+](=O)[O-])nn1)c1ccc(O)cc1	-	-	.	24
COc1ccc(C(C)(C)C)cc1NC(=O)c1cncc(Br)c1	-	-	-	-
O=S(=O)(c1ccc2c(c1)OCCO2)N1CCN(S(=O)(=O)c2c(F)cc(F)cc2F)CC1	-	-	-	28.9
S=C(Nc1ccc2nsnc2c1)NC1CCCCC1	-	-	-	-
O=C(CCCN1CC=C(n2c(=O)[nH]c3ccccc32)CC1)c1ccc(F)cc1	-	-	-	22.8
O=C(NCCCCc1ccccc1)c1cccc(NC(=O)C2CCCCC2)c1	-	-	.	-
CCOc1ccccc1N1CCN(Cc2ccc(OC)c(OC)c2)CC1	-	-	-	23.4
CC(C)OC(=O)C(C)(C)Oc1ccc(C(=O)c2ccc(Cl)cc2)cc1	-	-	-	-
CC1CN(C(=O)c2ccccc2)CCC1=NO (centres undefined)	-	.	.	-
CCOC(=O)c1c(N)sc(C(O)(C(F)(F)F)C(F)(F)F)c1-c1ccc(OC)cc1OC	-	-	-	25
CC(C)C[C@@H](CN1CCCC1CN1C(=S)NC[C@@H]1Cc1ccccc1)N1C[C@H](Cc2ccccc2)N(CC2CCCCCC2)C1=S (some centres undefined)	-	-	.	-
Cc1cnc(C(=O)OCC(=O)N2C(C)CCCC2C)cn1 (centres undefined)	-	-	-	24
COc1ccccc1/C=C/C(=O)NNC(=O)c1cc(C)oc1C	-	-	-	-
CCc1nc(SCc2nc3ccccc3[nH]2)c2oc3ccccc3c2n1	-	-	-	-
Oc1c(C(c2ccccc2)N2CCOCC2)ccc2ccccc12 (centres undefined)	-	+	.	-
CCCCCNC(=O)C(c1ccccc1F)n1c(=O)c(-c2ccco2)nc2ccccc21 (centres undefined)	-	-	.	-
O=C1/C(=C/c2ccco2)CCc2ccccc21	-	-	-	-
COC(=O)C1CCCCN1C(=O)c1cc(COc2cccc3cnccc23)on1 (centres undefined)	-	+	-	-
Cc1ccc(S(=O)(=O)NCCNc2ccc(Br)c(C)c2)cc1	-	-	-	-
C[C@@H]1CN([C@@H](C)CO)C(=O)Cc2cc(NC(=O)Nc3cccc4ccccc34)ccc2O[C@@H]1CN(C)S(C)(=O)=O	-	-	-	-
O=C(NCc1ccco1)Nc1ccc2nsnc2c1	-	+	-	-
O=C(c1ccc(OC(F)(F)F)cc1)c1ncc[nH]1	.	-	-	.
COc1ccc(C(=O)NCCS(=O)(=O)NCc2ccccc2OC)cc1	-	-	-	-
O=C(O)CCNc1ccc(NCCC(=O)O)c2c1C(=O)c1ccccc1C2=O	-	-	-	39.9
Cc1ccc(CNC(=O)c2c(-c3ccccc3)sc3ccccc23)o1	-	-	-	-
SMILES	MBD2 DNA inh	Neddyl block	UBC13 inh	UHRF1 MBD2 ctr
CC(NC(=S)Nc1ccc([N+](=O)[O-])cc1)c1ccncc1 (centres undefined)	-	-	-	46
CC(C(=O)OCC(=O)Nc1ccc2c(c1)OCO2)N1C(=O)c2ccccc2C1=O (centres undefined)	34	-	-	-
Cc1cnc(C(=O)OCC(=O)NC2CCCCCC2)cn1	-	-	-	22
CCCc1c2c(cc3c(=O)cc(C(=O)OCC)oc13)CCCC2	-	-	-	74.4
Cc1ccc(C(=O)OCC(=O)NCCNC(=O)COC(=O)c2ccc(C)s2)s1	-	-	-	30.3
COc1ccc2c(c1)c(=O)oc1cc(OCC(=O)NC3CCCCC3)ccc12	-	.	-	24.9
O=C1C(Cl)=C(N2CCCCC2)C(=O)C(Cl)=C1c1cnc(N2CCCCC2)s1	.	-	-	.
O=C(c1coc(=O)c(Br)c1)N1CCC(C(O)(c2ccccc2)c2ccccc2)CC1	-	+	-	-
CCCCNC(=O)C[C@@H]1C[C@@]2(C(=O)OCC)CCC=C2N(Cc2ccc3c(c2)OCO3)C1=O	-	-	.	21.3
Cc1ccc(C)c(NC(=S)N2CCCCC2CO)c1 (centres undefined)	-	-	-	-
COc1cccc(NC(=S)N(CCN(C)C)Cc2cccs2)c1	-	-	-	20.8
O=C(N/N=C/c1cn(Cc2cccc(F)c2)c2ccccc12)c1cc(O)cc(O)c1	27.0	-	-	65.9
CCCOc1ccc(-c2c(C(=O)N/N=C(\C)c3cccnc3)nnn2-c2nonc2N)cc1	-	-	-	-
